Reference: PubChem BioAssay (NCATS)
Unmarked numbers belong to inactive results. Records with an inconclusive call do not appear. Entries that show only a call come without a potency. Activity calls are given as the source filed them. Unless noted, calls come from the whole dose curve; as a rule, active = well fitted curve in the direction sought with a large enough effect; inconclusive = small, poorly fitted or top-dose-only effect, or another doubt; inactive = no such curve, though single readings can be large; an effect the other way counts as inactive or inconclusive.

Key:
[1] = AP1 Signaling Pathway (AID 357; active = well fitted curve in either direction with a large enough effect, not every such curve was filed as active); details: ME-180 AP-1-bla reporter, EGF-induced, beta-lactamase ratio, 5 h; at 7.69 µM (top of the series) unless noted
Procedure, shortened: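 AP-1-bla ME-180 cells with beta-lactamase reporter under AP-1 response element, stimulated with EC50 EGF; compounds titrated, 5 hours at 37 degrees Celsius. CCF4 read at 460/530 nm ratio; positive and negative modulators judged by AC50.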

[2] = target: Cytochrome P450 1A2 (Homo sapiens) (UniProt P05177); assay: p450-cyp1a2 (AID 410; calls by dose curve; note: potency is the fitted concentration of half-maximal effect)
Cytochrome P450 1A2 (Homo sapiens), sequence (P05177 whole entry, looked up): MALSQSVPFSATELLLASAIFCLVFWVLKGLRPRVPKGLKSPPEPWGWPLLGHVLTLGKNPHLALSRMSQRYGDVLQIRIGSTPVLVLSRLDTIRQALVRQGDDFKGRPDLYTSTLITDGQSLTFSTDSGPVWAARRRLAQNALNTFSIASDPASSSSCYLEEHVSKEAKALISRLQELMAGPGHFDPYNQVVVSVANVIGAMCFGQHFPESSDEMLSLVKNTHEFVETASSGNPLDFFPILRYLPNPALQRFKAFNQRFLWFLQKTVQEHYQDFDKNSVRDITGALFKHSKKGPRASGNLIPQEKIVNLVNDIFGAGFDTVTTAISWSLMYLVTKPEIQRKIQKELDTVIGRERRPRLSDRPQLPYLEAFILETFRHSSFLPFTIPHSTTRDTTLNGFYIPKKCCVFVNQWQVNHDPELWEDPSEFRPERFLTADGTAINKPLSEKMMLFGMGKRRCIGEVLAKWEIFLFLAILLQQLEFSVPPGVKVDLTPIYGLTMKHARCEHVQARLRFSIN
Procedure, shortened: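 20nM CYP1A2, 100uM Luciferin-ME (=Km), 100mM KPO4; cpd 10 min RT; +NADPH regen, 60 min RT; stop/detect 20 min; luminescence. Normalized to furafylline 57 uM = full inhibition.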

[3] = NFAT Signaling Pathway (AID 444; active = well fitted curve in either direction with a large enough effect, not every such curve was filed as active;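 note: carbachol stimulus at about its EC50 of 1 µM final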); details: Jurkat NFAT-bla M1, carbachol, beta-lactamase ratio, 5 h; at 7.69 µM (top of the series) unless noted
Procedure, shortened: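 Jurkat cells with NFAT-driven β-lactamase reporter and co-expressed M1 receptor, stimulated with carbachol (final 1 uM, ~EC50), compound titration, 5 h at 37 °C. CCF4 loaded 1 h at RT; 460/530 nm ratio gave %activity and AC50.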

[4] = Stat Signaling Pathway (AID 446; active = well fitted curve in either direction with a large enough effect, not every such curve was filed as active;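 note: ME-180 cervical cancer cells given 40 pM IL-6 alongside compound; SIE-controlled beta-lactamase reporter measured as 460/530 nm FRET emission ratio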); details: ME-180 SIE beta-lactamase reporter, IL-6 stimulated, 5 h; at 7.69 µM (top of the series) unless noted
Procedure, shortened: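 Emission at 460 and 530 nm (excitation 405 nm) reports SIE-controlled beta-lactamase in ME-180 cells. Cells received compound with 40 pM IL-6 for 5 hrs at 37 C; data scaled between 300 pM IL-6 and 125 nM JAK-inhibitor controls.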

[5] = target: Glucocorticoid receptor (Homo sapiens) (UniProt P04150); assay: GR-GFP Redistribution (AID 450;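 active = compounds whose dose series gives a full or clear partial fitted curve of increased nuclear translocation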; note: potency is the fitted concentration of half-maximal effect); details: U2OS GR-GFP nuclear translocation, laser cytometry, 2 h
Glucocorticoid receptor (Homo sapiens), sequence (P04150 whole entry, looked up, the tested form may be a part): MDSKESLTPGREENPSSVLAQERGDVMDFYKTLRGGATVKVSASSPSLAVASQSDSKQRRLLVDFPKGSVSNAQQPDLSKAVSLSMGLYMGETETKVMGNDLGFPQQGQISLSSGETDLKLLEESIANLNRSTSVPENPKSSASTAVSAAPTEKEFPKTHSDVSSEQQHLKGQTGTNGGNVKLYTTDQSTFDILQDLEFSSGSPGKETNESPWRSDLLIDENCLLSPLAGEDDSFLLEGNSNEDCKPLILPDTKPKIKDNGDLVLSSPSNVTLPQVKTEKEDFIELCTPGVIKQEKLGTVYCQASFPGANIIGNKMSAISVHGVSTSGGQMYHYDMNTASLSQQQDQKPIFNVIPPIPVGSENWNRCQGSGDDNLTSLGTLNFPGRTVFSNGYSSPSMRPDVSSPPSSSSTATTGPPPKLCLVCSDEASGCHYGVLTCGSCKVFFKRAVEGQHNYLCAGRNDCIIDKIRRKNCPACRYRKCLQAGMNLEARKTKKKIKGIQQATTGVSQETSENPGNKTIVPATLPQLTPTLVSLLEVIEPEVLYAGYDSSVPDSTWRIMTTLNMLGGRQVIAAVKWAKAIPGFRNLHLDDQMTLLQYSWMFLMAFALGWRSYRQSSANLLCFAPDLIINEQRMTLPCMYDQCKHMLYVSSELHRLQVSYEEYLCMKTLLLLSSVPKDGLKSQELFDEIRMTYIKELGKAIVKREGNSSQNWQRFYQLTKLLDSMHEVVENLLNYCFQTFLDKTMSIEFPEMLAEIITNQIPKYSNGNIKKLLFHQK

[6] = target: Glucocorticoid receptor (Homo sapiens) (UniProt P04150); assay: GR-EFC Redistribution (AID 451; calls by dose curve; note: potency is the fitted concentration of half-maximal effect); details: CHO-K1 GR-EFC translocation, beta-gal luminescence, 2 h
Procedure, shortened: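 CHO-K1 cells expressing nuclear EA and GR-ED fragments of b-gal; compounds titrated up to 46 uM final, 2 h at 37 C. GR nuclear translocation read as complemented b-gal luminescence after 1 h RT detection.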

[7] = target: Mitogen-activated protein kinase 10 (Mus musculus) (UniProt Q61831); assay: JNK3 AlphaScreen Assay (AID 530; active = well fitted curve in either direction with a large enough effect, not every such curve was filed as active;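 note: kinase came from lysate of stimulated human HepG2 cells; signal reports phosphorylation of biotinylated GST-cJun 1-79 at Ser73 with 10 µM ATP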)
Procedure, shortened: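 HepG2 lysate (IL-1b/TNFa pre-activated) + biotin-GST-cJun 1-79 + anti-pSer73 cJun; cpd titration, 15 min RT; ATP 10 uM start; Tris pH 7.6, MgCl2, DTT, vanadate; beads in EDTA buffer; AlphaScreen.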

[8] = target: 3',5'-cyclic-AMP phosphodiesterase 4B (Homo sapiens) (UniProt Q07343); assay: qHTS Assay for Inhibitors of PDE-IV (AID 607; active = well fitted activation curve with a large enough effect in the main read-out, with a control signal flat, not every such curve was filed as active)
3',5'-cyclic-AMP phosphodiesterase 4B (Homo sapiens), sequence (Q07343 whole entry, looked up): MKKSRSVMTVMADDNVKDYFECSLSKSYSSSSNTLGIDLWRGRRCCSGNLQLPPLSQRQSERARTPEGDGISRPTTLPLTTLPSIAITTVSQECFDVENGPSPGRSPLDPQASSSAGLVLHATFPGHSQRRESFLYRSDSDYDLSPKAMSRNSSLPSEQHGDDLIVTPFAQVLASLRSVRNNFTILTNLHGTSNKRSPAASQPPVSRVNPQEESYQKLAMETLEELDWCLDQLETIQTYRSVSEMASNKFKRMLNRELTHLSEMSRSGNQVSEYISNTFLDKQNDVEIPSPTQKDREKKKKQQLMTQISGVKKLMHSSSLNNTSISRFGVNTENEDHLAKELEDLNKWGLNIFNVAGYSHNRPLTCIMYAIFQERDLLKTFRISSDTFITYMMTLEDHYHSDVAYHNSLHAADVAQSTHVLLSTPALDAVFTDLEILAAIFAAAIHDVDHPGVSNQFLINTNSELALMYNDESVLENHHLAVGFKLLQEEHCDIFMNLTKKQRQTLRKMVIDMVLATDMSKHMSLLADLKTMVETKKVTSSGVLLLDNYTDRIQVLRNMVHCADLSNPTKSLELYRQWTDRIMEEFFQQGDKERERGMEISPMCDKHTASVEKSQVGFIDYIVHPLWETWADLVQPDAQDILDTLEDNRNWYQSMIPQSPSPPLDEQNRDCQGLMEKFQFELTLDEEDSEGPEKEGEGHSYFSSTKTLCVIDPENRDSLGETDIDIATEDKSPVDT
Procedure, shortened: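 The readout is membrane depolarisation from a cAMP-sensing CNG channel, detected with a potential dye at ex 535/em 590. Cells were HEK293-derived (endogenous PDE-IV) at 1000 cells/well, titrated up to 22.9 uM final.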

[9] = target: Cytochrome P450 2C9 (Homo sapiens) (UniProt P11712); assay: qHTS Assay for Inhibitors and Substrates of Cytochrome P450 2C9 (AID 883); note: nearly all actives have a fitted effect of over 60% in size; note: potency is the fitted concentration of half-maximal effect
Cytochrome P450 2C9 (Homo sapiens), sequence (P11712 whole entry, looked up): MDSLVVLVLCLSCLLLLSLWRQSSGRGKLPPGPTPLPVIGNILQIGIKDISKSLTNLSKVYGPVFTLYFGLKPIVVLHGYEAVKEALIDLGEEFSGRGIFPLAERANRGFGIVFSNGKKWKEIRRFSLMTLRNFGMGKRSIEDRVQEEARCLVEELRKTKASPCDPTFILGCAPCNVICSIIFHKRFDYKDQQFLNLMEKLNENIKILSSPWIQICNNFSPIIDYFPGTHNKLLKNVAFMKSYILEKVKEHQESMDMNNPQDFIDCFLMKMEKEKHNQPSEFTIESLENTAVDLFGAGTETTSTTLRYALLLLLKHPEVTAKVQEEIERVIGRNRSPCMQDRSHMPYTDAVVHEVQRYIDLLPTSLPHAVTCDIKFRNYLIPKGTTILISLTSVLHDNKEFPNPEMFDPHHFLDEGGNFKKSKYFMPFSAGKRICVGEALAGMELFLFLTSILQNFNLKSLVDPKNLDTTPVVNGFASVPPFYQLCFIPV
Procedure, shortened: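 Signal: luciferase luminescence reporting luciferin produced by CYP2C9. Conditions: 10nM enzyme, Luciferin-H 100uM at KM, 25mM KPO4, 37C, 60 min NADPH-driven reaction. Reference: 57uM sulphaphenazole as 100% inhibition.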

[10] = target: Cytochrome P450 2D6 (Homo sapiens) (UniProt P10635); assay: qHTS Assay for Inhibitors and Substrates of Cytochrome P450 2D6 (AID 891);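 note: luciferin methyl ether substrate demethylated by CYP2D6 with NADPH regeneration; nearly all actives have a fitted effect of over 60% in size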
Procedure, shortened: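 Luminescent read-out of luciferin formed by 5 nM human CYP2D6 demethylating 30 uM Luciferin-ME EGE (Km level) over 60 min at room temperature after NADPH regeneration addition. Data normalized to full inhibition by 1.43 uM quinidine.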

[11] = target: Cytochrome P450 2C19 (Homo sapiens) (UniProt P33261); assay: qHTS Assay for Inhibitors and Substrates of Cytochrome P450 2C19 (AID 899); note: nearly all actives have a fitted effect of over 60% in size
Cytochrome P450 2C19 (Homo sapiens), sequence (P33261 whole entry, looked up): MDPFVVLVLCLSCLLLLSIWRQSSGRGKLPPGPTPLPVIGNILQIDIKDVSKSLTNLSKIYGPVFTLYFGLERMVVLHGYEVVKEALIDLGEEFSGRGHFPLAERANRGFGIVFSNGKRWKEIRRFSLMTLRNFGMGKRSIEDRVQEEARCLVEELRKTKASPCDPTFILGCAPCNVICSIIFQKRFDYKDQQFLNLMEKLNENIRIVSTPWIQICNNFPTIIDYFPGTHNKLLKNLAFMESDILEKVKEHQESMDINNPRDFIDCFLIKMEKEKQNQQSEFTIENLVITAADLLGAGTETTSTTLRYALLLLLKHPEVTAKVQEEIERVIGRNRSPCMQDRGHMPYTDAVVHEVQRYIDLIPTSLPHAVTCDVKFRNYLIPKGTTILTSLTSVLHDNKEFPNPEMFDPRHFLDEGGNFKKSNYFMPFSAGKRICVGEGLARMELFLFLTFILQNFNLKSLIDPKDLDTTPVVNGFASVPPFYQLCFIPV
Procedure, shortened: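 Signal comes from luciferase acting on luciferin released by CYP2C19-mediated hydroxylation of Luciferin-H EGE, 10uM (KM). Assay mix: 5nM enzyme, 50mM KPO4; 60 min at 37C with NADPH regeneration. Data normalized against 57uM ketoconazole.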

[12] = target: Guanine nucleotide-binding protein G(i) subunit alpha-1 (Homo sapiens) (UniProt P63096); assay: qHTS Assay for Inhibitors of RGS12 GoLoco Motif Activity (Green Fluorophore) (AID 879);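 note: negative values mean loss of peptide binding seen as reduced polarization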
Guanine nucleotide-binding protein G(i) subunit alpha-1 (Homo sapiens), sequence (P63096 whole entry, looked up): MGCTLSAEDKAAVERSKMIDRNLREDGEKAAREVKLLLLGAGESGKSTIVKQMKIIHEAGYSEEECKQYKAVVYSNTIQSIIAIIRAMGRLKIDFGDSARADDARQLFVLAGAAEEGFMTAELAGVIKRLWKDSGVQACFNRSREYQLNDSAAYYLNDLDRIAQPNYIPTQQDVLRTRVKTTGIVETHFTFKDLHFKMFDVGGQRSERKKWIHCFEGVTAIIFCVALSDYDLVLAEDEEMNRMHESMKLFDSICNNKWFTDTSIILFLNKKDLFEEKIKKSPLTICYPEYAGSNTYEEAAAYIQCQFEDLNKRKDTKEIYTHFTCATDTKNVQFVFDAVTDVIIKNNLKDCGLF
Procedure, shortened: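 A drop in FITC polarization marked displacement of the FITC-tagged RGS12 GoLoco peptide (10 nM) from Gαi1 (50 nM). Compounds were incubated 10 min at room temperature in Tris pH 7.5 buffer containing 150 mM NaCl, 0.1 mM GDP and 0.05% NP40; unlabeled peptide titration served as control.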

[13] = qHTS Assay for Identification of Small Molecule Antagonists for NFkB Signaling Pathway (AID 895; active = well fitted inhibition curve with a large enough effect in the signal ratio, with a control signal flat, not every such curve was filed as active; the % refers to the signal ratio)
Procedure, shortened: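 ME-180 NFkB-bla cells (beta-lactamase under NFkB response element), plated overnight, treated with compound then 10 pM TNF alpha (about EC50) for 5 hrs at 37 C. LiveBLAzer FRET read at 460/530 nm emission, 405 nm excitation.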

[14] = qHTS Assay for Identification of Small Molecule Agonists for Thrombopoietin (TPO) Signaling Pathway (AID 917)
Procedure, shortened: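 Cell-based luciferase reporter screen. Mouse Ba/F3 line stably expressing human TPO receptor; IL-3 removed overnight before plating. Co-treatment with compound and EC50 TPO (26 pM), 24 hrs at 37 C, then luminescence.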

[15] = target: Muscarinic acetylcholine receptor M1 (Rattus norvegicus) (UniProt P08482); assay: qHTS Assay for Antagonists of Acetylcholine Muscarinic M1 Receptor: Measurement of IP-One Response (AID 944); note: nearly all actives have a fitted effect of over 75% in size
Procedure, shortened: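 Read-out: HTRF competition between d2-IP1 and Eu-cryptate anti-IP1 antibody, emission 620 and 665 nm. Stimulus was carbachol, EC80 (200 nM), for 30 min in M1-CHO cells (rat receptor), after 10 min compound pre-treatment.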

[16] = target: Pyruvate kinase PKM (Homo sapiens) (UniProt P14618); assay: qHTS Assay for Activators of Human Muscle Pyruvate Kinase (AID 954; active = well fitted curve in the direction sought with a large enough effect, not every such curve was filed as active)
Pyruvate kinase PKM (Homo sapiens), sequence (P14618 whole entry, looked up): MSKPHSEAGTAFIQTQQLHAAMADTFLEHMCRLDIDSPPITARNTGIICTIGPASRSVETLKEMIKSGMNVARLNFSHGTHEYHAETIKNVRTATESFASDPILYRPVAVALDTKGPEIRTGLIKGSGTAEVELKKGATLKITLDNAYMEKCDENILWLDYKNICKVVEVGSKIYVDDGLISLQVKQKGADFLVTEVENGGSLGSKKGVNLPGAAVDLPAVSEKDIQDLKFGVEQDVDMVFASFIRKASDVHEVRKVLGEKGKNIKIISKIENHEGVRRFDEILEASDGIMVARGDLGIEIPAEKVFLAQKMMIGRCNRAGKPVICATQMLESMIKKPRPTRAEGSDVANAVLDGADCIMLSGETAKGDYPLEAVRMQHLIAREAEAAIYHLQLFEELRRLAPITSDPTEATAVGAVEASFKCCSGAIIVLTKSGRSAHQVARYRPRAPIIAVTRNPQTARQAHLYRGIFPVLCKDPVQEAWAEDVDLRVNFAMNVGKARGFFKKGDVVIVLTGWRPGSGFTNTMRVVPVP
Procedure, shortened: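 PKM2, human, >95% pure, 0.1 nM; PEP 0.5 mM (Km), ADP 0.1 mM; 50 mM imidazole pH 7.2, 50 mM KCl, 0.01% Tween 20, 0.05% BSA; 1 h RT; luciferase luminescence readout.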

[17] = target: alpha-glucosidase (Oryza sativa, rice) (UniProt Q653V4); assay: Counterscreen for Glucocerebrosidase Inhibitors: qHTS Assay for Rice alpha-Glucosidase at pH 5.0 (AID 997)
Procedure, shortened: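 Endpoint fluorogenic assay at pH 5.0: compounds (0.7 nM to 77 uM) titrated against 4 nM rice enzyme and 400 uM 4-MU-alpha-glucoside for 20 min at room temperature; NaOH/glycine stop, read ex 365/em 440 nm, Hill-fitted AC50.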

[18] = target: Pyruvate kinase (Leishmania mexicana) (UniProt Q27686); assay: qHTS Validation Assay for Inhibitors of Leishmania Mexicana Pyruvate Kinase (AID 945)
Pyruvate kinase (Leishmania mexicana), sequence (Q27686 2-499 E452W): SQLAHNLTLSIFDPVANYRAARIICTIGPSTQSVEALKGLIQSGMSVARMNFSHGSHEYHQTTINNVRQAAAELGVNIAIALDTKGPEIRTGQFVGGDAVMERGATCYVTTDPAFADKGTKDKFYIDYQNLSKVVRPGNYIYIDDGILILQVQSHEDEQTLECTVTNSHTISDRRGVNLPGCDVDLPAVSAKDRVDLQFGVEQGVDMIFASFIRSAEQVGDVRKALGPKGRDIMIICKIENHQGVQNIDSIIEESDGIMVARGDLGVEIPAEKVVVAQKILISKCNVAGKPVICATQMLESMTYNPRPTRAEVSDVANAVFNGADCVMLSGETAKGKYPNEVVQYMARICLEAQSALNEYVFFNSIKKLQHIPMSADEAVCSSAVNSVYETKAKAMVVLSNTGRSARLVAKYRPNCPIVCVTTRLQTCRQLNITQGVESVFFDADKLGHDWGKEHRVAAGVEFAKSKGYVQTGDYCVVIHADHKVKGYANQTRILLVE
Procedure, shortened: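 Read-out: luminescence from PKLight stop/detection reagent, data normalized to DMSO. Reaction: 0.2 nM E451W LmPYK, 0.5 mM PEP, 0.1 mM ADP, pH 7.2, 1 h room temperature.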

[19] = target: Alpha-galactosidase A (Homo sapiens) (UniProt P06280); assay: Counterscreen for Glucocerebrosidase Inhibitors: qHTS Assay for Human alpha-Galactosidase at pH 4.5 (AID 992)
Alpha-galactosidase A (Homo sapiens), sequence (P06280 whole entry, looked up): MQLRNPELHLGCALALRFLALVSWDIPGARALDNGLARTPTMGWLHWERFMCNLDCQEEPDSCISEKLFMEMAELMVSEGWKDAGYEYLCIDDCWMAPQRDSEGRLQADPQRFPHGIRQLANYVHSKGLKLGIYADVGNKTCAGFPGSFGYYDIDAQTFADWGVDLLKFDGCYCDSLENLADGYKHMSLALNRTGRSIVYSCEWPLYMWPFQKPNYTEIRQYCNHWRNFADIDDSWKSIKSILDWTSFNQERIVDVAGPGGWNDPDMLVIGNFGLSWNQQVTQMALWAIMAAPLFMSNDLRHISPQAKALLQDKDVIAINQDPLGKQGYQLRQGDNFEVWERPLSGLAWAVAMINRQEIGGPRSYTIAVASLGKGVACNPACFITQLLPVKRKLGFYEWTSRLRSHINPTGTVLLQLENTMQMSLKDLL
Procedure, shortened: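 Fluorogenic 4-MU alpha-D-galactoside (80 uM) hydrolysis, 2 nM enzyme, pH 4.5 citrate buffer + 0.005% Tween-20; 20 min RT; NaOH/glycine pH 10 stop; Ex365/Em440. Compounds titrated 0.7 nM–77 uM; Hill-equation AC50.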

[20] = target: Cytochrome P450 3A4 (Homo sapiens) (UniProt P08684); assay: qHTS Assay for Activators of Cytochrome P450 3A4 (AID 885); note: nearly all actives have a fitted effect of over 65% in size
Procedure, shortened: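 Activators are scored by enhanced luminescence from CYP3A4 conversion of luciferin-PPXE (25uM, equal to KM) to luciferin, after 60 min at RT with an NADPH-regenerating system.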

Structure (SMILES) | activity change, negative = inhibition [1] | Potency [2] | activity change, negative = inhibition [3] | activity, negative = inhibition [4] | Potency [5] | Potency [6] | Potency [7] | Potency [8] | Potency [9] | Potency [10] | Potency [11] | outcome [12] | Potency [13] | outcome [14] | Potency [15] | outcome [16] | Potency [17] | outcome [18] | outcome [19] | Potency [20]
O=C(O)CCCCCC[C@@H]1C(=O)NC(=O)N1CC[C@@H](O)C1CCCCC1 | -8.86% [at 38 µM] | inactive | -9.7% [at 38 µM] | 3.65% [at 38 µM] | > 46 µM | > 46 µM | inactive | inactive | inactive | inactive | inactive | – | – | – | – | – | – | – | – | –
NC(=O)C1=CN([C@@H]2O[C@@H](COP(=O)(O)OP(=O)(O)OC[C@@H]3O[C@H](n4cnc5c(N)ncnc54)[C@@H](OP(=O)(O)O)[C@@H]3O)[C@H](O)[C@@H]2O)C=CC1 | 7.61% [at 38 µM] | inactive | 0.746% [at 38 µM] | -8.82% [at 38 µM] | > 46 µM | > 46 µM | inactive | inactive | – | – | – | inactive | inactive | inactive | inactive | inactive | inactive | – | – | –
Cc1ccccc1/C=C\C1=NCCN1 | -3.38% [at 38 µM] | 6.31 µM (active) | -1.9% [at 38 µM] | 5.08% [at 38 µM] | > 46 µM | > 46 µM | inactive | inactive | – | – | – | inactive | – | – | inactive | inactive | inactive | inactive | inactive | –
Nc1nc2c(nc(Br)n2[C@@H]2O[C@H]3COP(=O)(O)O[C@@H]3[C@H]2O)c(=O)[nH]1 | 8.86% [at 38 µM] | inactive | -0.742% [at 38 µM] | -10.7% [at 38 µM] | 12.1 µM (active) | > 46 µM | inactive | inactive | – | – | – | inactive | – | inactive | inactive | inactive | inactive | inactive | inactive | –
NC[C@H](O)C1CCCCCCC1 | 3.98% [at 38 µM] | inactive | 4.63% [at 38 µM] | 14.7% [at 38 µM] | > 46 µM | > 46 µM | inactive | inactive | – | – | – | inactive | – | inactive | inactive | inactive | inactive | inactive | inactive | –
OC[C@@H]1O[C@@H](n2cnc3c(NC4CCCC4)ncnc32)[C@@H](O)[C@H]1O | -0.201% [at 38 µM] | inactive | 1.91% [at 38 µM] | 12.2% [at 38 µM] | > 46 µM | > 46 µM | inactive | inactive | – | – | – | inactive | – | inactive | – | inactive | inactive | inactive | – | –
N#CCCn1c(=O)c(CCc2ccccc2)nc2cnc(Oc3ccccc3)nc21 | -21% | 12.6 µM (active) | -2.26% | -14.5% | > 9.22 µM | > 46 µM | inactive | inactive | 7.94 µM (active) | – | – | – | – | – | – | – | – | – | – | inactive
CCN1/C(=C\C(C)=O)Sc2ccc(OC)cc21 | -18.4% [at 38 µM] | 0.631 µM (active) | 10.3% [at 38 µM] | 2.84% [at 38 µM] | > 46 µM | > 46 µM | inactive | inactive | inactive | inactive | inactive | – | – | – | – | – | – | – | – | –
Nc1ncnc2c1nc(Sc1ccc(Cl)cc1)n2[C@@H]1O[C@H]2COP(=O)(O)O[C@@H]2[C@H]1O | 6.42% [at 38 µM] | inactive | -0.761% [at 38 µM] | 5.32% [at 38 µM] | > 46 µM | > 46 µM | inactive | inactive | – | – | – | inactive | – | inactive | inactive | inactive | inactive | inactive | inactive | –
O=C(O)CCC/C=C\C[C@H]1[C@@H](/C=C\[C@@H](O)C2Cc3ccccc3C2)[C@H](F)C[C@H]1O | -14.7% [at 38 µM] | inactive | 14.3% [at 38 µM] | 9.41% [at 38 µM] | > 46 µM | > 46 µM | inactive | inactive | inactive | – | inactive | – | – | – | – | – | – | – | – | –
N[C@H](CCC(=O)NCS(=O)(=O)O)C(=O)O | 3.52% [at 38 µM] | inactive | 4.56% [at 38 µM] | -7.51% [at 38 µM] | > 46 µM | > 46 µM | inactive | inactive | – | – | – | inactive | – | inactive | inactive | inactive | inactive | inactive | inactive | –
N.N.N.N.N.N.N.N.N.N.N.N.N.N.O.O.[Ru].[Ru].[Ru] | 17.6% [at 38 µM] | inactive | -5.33% [at 38 µM] | -27% [at 38 µM] | > 46 µM | > 46 µM | inactive | inactive | – | – | – | inactive | – | inactive | inactive | inactive | inactive | – | inactive | inactive
